Test results as given in PubChem BioAssay (NCI).
This is part of a sample that, as a whole, favours compounds with a hit. Of some 83,000 tested, about 20% had one in any assay.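 Step 1: grow cells in 96-well plates. Step 2: add test compound at a single concentration. Step 3: incubate 48 h. Step 4: record percent growth.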 Unmarked numbers belong to inactive results. Activity calls are given as the source filed them. How the source made its calls: active means growth percent below 10; inactive means the rest.

Columns and labels:
Assay in all cases: NCI-60 one-dose screen, 48 h (100 = growth as untreated, 0 = no growth, -100 = all killed)
Details in all cases: 10 µM unless noted
RPMI-8226 leukemia = tested on: RPMI-8226 leukemia
OVCAR-8 ovarian = tested on: OVCAR-8 ovarian
OVCAR-5 ovarian = tested on: OVCAR-5 ovarian
OVCAR-4 ovarian = tested on: OVCAR-4 ovarian
SK-OV-3 ovarian = tested on: SK-OV-3 ovarian
IGROV1 ovarian = tested on: IGROV1 ovarian
OVCAR-3 ovarian = tested on: OVCAR-3 ovarian
HS 578T breast = tested on: HS 578T breast
NCI/ADR-RES ovarian = tested on: NCI/ADR-RES ovarian
SR leukemia = tested on: SR leukemia

Compound	growth (RPMI-8226 leukemia)	growth (OVCAR-8 ovarian)	growth (OVCAR-5 ovarian)	growth (OVCAR-4 ovarian)	growth (SK-OV-3 ovarian)	growth (IGROV1 ovarian)	growth (OVCAR-3 ovarian)	growth (HS 578T breast)	growth (NCI/ADR-RES ovarian)	growth (SR leukemia)
Cc1ccc(OCCn2c(C)nn(-c3ccc(Cl)cc3)c2=O)cc1	97.1%	109%	113%	98.9%	113%	112%	124%	89.6%	103%	
CCCCCCC[C@@H](O)CC(=O)N[C@H](CCCCN)C(=O)N[C@H](Cc1c[nH]c2ccccc12)C(=O)NC(CCCCN)C(=O)N[C@H](CC(C)C)C(=O)N[C@H](Cc1ccccc1)C(=O)N[C@H](CCCCN)C(=O)N[C@H](CCCCN)C(=O)N[C@H](CC(C)C)C(=O)N1CCCC1C(=O)N[C@H](CCCCN)C(=O)N[C@H](Cc1ccccc1)C(=O)N[C@H](CC(C)C)C(=O)N[C@H](Cc1c[nH]cn1)C(=O)N[C@H](CC(C)C)C(=O)N[C@H](C)C(=O)N[C@H](CCCCN)C(=O)N[C@H](CCCCN)C(=O)N[C@H](Cc1ccccc1)C(=O)O (stereo partly specified)		-11.1% (active)	-63% (active)		-62.8% (active)	-29.4% (active)	-41.3% (active)	-42.4% (active)	-23.6% (active)	-13.1% (active)
CCC(=O)Oc1ccc2c(c1)CC[C@@H]1[C@@H]2CC[C@]2(C)C[C@H](OC(=O)CC)C[C@@H]12	67%	87.9%	98.4%	79%	56%	77.6%	68.8%	59.7%		
CSc1ccccc1C#C/C=C\C#Cc1ccccc1N1CCCCC1=O	64.3%	103%	96.7%	102%	109%	-29.6% (active)	97.6%	-20.4% (active)		
COc1ccc(OC)c(NC(=O)c2cc(S(=O)(=O)N3CCc4ccccc43)ccc2OC)c1	82.6%	75.5%	89.8%	94.2%	92.6%	-39.9% (active)	112%	-43.4% (active)	94.3%	
COC1=CC(c2ccc[nH]2)=N/C1=C\c1[nH]c(C)c(CCCn2cc(CCCCCCCCC[C@@H]3Cc4cc(O)ccc4C4CC[C@]5(C)[C@@H](O)CC[C@H]5C43)nn2)c1C (stereo partly specified)		70.4%	32%		84%	78.1%	63.2%	55.7%	69.5%	66.7%
CC(=O)N1Cc2ccccc2C(C)Cc2cc(Cl)ccc21 (stereo unspecified)	105%	109%	99.1%	97.9%	108%	102%	109%	97.7%		
COc1ccc(/C=C/C(=O)c2ccc(NC(=O)CN3CCN(c4cc5c(cc4F)c(=O)c(C(=O)O)cn5C4CC4)CC3)cc2)cc1	92.6%	99%	105%	101%	114%	115%	118%	94.8%	107%	
Cc1ccc2c(c1)C(C)Cc1c(ncnc1-n1cnc3ccccc31)N2C (stereo unspecified)	21.8%	21.3%	42.8%	30%	43.5%	37.6%	-34.7% (active)	8.03% (active)	17%	
O=C(/C=C/c1ccccc1)n1c(-c2ccc(Cl)cc2)nc2ccccc21	-31.1% (active)	-31.3% (active)	-48.1% (active)	30%	24%	10.4%	-57.2% (active)	20%	10.8%	
COC(=O)CCCCCCN=Cc1c(O)c(O)c(C(C)C)c2cc(C)c(-c3c(C)cc4c(C(C)C)c(O)c(O)c(C=NCCCCCCC(=O)OC)c4c3O)c(O)c12	13.2%	18.6%	21.7%	27.7%	64.8%	29.3%	21.8%	20.2%	69.1%	
CC(Br)C(OC(=O)c1ccccc1Cl)c1cc2c(cc1Br)OCO2 (stereo unspecified)	92.2%	94.8%	89.6%	77.9%	124%	68.9%	89%	88.2%	85.1%	
COc1cc(NC(=O)CCl)ccc(=O)c1	85.4%	87.6%	93.2%	75%	73.9%	58.1%	61.1%	72.2%	92%	
c1cc(-c2ccc3c(c2)OCO3)n2nccc2n1	97.1%	98.6%	94.2%	98.1%	106%	102%	103%	105%	107%	
Cc1cc2c(c(=O)o1)C(c1ccc(OC(=O)N3CCOCC3)cc1)C(C#N)=C(N)O2 (stereo unspecified)	109%	104%	98.9%	109%	101%	107%	109%	116%	105%	
Cc1ccc(-c2csc3nc(C)c(CCCl)c(=O)n23)cc1	83.8%	103%	107%	82.1%	105%	78.8%	99.4%	83%	105%	
COc1cc2nc(Cl)nc(NCCO)c2cc1OC	98.3%	98.3%	100%	102%	119%	108%	111%	104%	112%	
CCOC(=O)c1cc(/C(=N\O)c2cc(OC)c(OC)c(OC)c2)n2cc(C)cc(C)c12	17.6%	41.8%	64.3%	20.7%	37.8%	57.5%	-8.99% (active)	11.4%	22.6%	
O=C(Cc1n[nH]c(=O)c2ccccc12)OCc1c(Cl)cccc1Cl	63.7%	102%	95.7%	105%	113%	29.4%	84.5%	103%	82.4%	
Cc1ccc2c(c1)C(C)Cc1c(N(C)C)ncnc1N2C (stereo unspecified)	32.4%	51%	83.9%	61.1%	35.1%	59.5%	14%	6.88% (active)	28.5%	
CN1CCN(c2ccc3cc(-c4nc5ccccc5[nH]4)c(=O)oc3c2)CC1	64.5%	94.7%	102%	70.3%	101%	79.9%	97.2%	96.1%	86.9%	
N=C(N)c1ccc(-c2ccc(-c3ccc(Cl)cc3)o2)nc1	-62.4% (active)	-43.4% (active)	-83.8% (active)	-73.6% (active)	-96.7% (active)	-60.6% (active)	-98.3% (active)	-57.2% (active)	-69.7% (active)	
Cc1cc2c(C(C)C)c(O)c(O)c(C=NCCCCCCC(=O)O)c2c(O)c1-c1c(C)cc2c(C(C)C)c(O)c(O)c(C=NCCCCCCC(=O)O)c2c1O	10.1%	30.6%	55.9%	28.2%	63.7%	28.6%	25.8%	22.2%	67.6%	
CC1CCc2c(sc(NC(=O)CSc3nnc4ccccn34)c2C(N)=O)C1 (stereo unspecified)	119%	109%	99.7%	114%	131%	33.8%	104%	114%	118%	
Nc1cc2c(cc1N)-c1cc(N)c(N)cc1C2	95.9%	103%	109%	108%	99.2%	97.6%	109%	94.3%	111%	
Cc1ccc(Cn2c(-c3cccs3)nc3ccccc32)cc1	77.8%	82.3%	98.8%	76.6%	100%	81.8%	93.9%	89.2%	85.6%	
CC(=O)c1cc(C(=O)c2ccc3c(c2)Sc2ccccc2N3)c2cc(C)ccn12	12.3%	4.39% (active)	41.2%	38.1%	16.6%	27.8%	-14.3% (active)	14.5%	12.1%	
COc1ccc(C(=O)N2CCN(C(=O)c3cc(OC)c(OC)c(OC)c3)CC2)cc1OCCCCOc1cc2c(cc1OC)C(=O)N1CCC[C@H]1C=N2	90.3%	209%	111%	112%	108%	-18.9% (active)	105%	-24.2% (active)	110%	
Cc1ccc2c(c1)ncn2-c1ncnc2c1CC(C)c1ccccc1N2C (stereo unspecified)	-9.63% (active)	8.64% (active)	54.8%	46.5%	29.6%	16.3%	9.32% (active)	20.2%	17.1%	
